Reference: PubChem BioAssay (EPA / NIEHS)
Values joined by “and” are separate entries in the source; they are usually repeats but may differ in a detail not shown here. Equal entries are not always repeated. Some compounds were tested as several samples or in several runs, with calls that do not always agree. Active and inactive are the calls of the source. How the source made its calls: active means hit-call score of the fitted dose curve at least 0.9, where 1 is the maximum; inactive means score below 0.9.

Assay: BSK_3C_SRB: Viability Assessment in the BioMAP Diversity Plus: 3C Assay (AID 2283023);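 further: fitted both ways against DMSO so a hit may be signal rise or drop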
Settings: primary human endothelial cells (HUVEC)
Protocol: BSK_3C is a cell-based, multiplexed-readout assay that uses umbilical vein endothelium, a human vascular primary cell, with measurements taken at 24 hours after chemical dosing in a 96-well plate.BSK_3C_SRB is an assay component measured in the BSK_3C assay. It measures 0.1% sulforhodamine related to cell death using Sulforhodamine staining technology.Data from the assay component BSK_3C_SRB was analyzed into 1 assay endpoint. This assay endpoint, BSK_3C_SRB, was analyzed with bidirectional fitting relative to DMSO as the negative control and baseline of activity. Using a type of viability reporter, gain or loss-of-signal activity can be used to understand changes in the signaling. Furthermore, this assay endpoint can be referred to as a primary readout, because this assay has produced multiple assay endpoints where this one serves a signaling function. To generalize the intended target to other relatable targets, this assay endpoint is annotated to the cell morphology intended target family, where the subfamily is cell conformation.
The levels of cell surface (or secreted, indicated by the prefix "s") biomarker endpoints were measured by ELISA. Overt cytotoxicity to cells in confluent adherent cultures (all systems other than the BT system) was assessed by measuring total protein levels using sulforhodamine B (SRB) staining in parallel cultures at the time of biomarker measurements, indicated as SRB endpoints. For proliferation assays for adherent cell types, individual cell types are cultured at sub-confluence and relative cell numbers quantified by SRB staining at time points optimized for each system (48 h: 3C and CASM3C systems; 72 h: BT and HDF3CGF systems; 96 h: SAg system). SRB was performed by staining cells with 0.1% SRB after fixation with 10% TCA and reading wells at 560 nm.Viability and proliferation of PBMC (T cells) was quantified by Alamar Blue reduction for the SAg and BT systems. For PBMC viability (referred to as PBMC Cytotoxicity within the assay endpoint names), cells were plated (75,000/well in a 96-well plate) and then chemical samples added for 1 h before addition of activators, SEB and TSST-1 (20 ng/mL final concentration each). Cells were incubated for 90 h. Then, Alamar Blue (20 uL/well) (Invitrogen, Cat DAL1100) was added for 6 h, and the plates were read with a fluorescence microplate reader at 546/580 nm (excitation/emission). For PBMC proliferation, cells were plated and activated as above but incubated for only 16 h prior to addition of Alamar Blue. Plates were read after 6 h.

| SMILES | AC50 | outcome |
| --- | --- | --- |
| CCCCNC(=O)n1c(NC(=O)OC)nc2ccccc21 | 8.93 µM (active) | – |
| Fc1ccc(Oc2ccnc3cc(Cl)cc(Cl)c23)cc1 | 22.9 µM (active) | – |
| C#CCOS(=O)OC1CCCCC1Oc1ccc(C(C)(C)C)cc1 (stereo not given) | 12.3 µM (active) | – |
| CS/C(C)=N/OC(=O)N(C)SN(C)C(=O)O/N=C(\C)SC | 26.5 µM (active) | – |
| O=C(O)COc1nc(Cl)c(Cl)cc1Cl | – | inactive |
| CC(C)Oc1cc(-n2nc(C(C)(C)C)oc2=O)c(Cl)cc1Cl | 28.8 µM (active) | – |
| O=C(O)c1nc(Cl)ccc1Cl | – | inactive |
| CCCN(CCC)c1c([N+](=O)[O-])cc(S(N)(=O)=O)cc1[N+](=O)[O-] | 31.3 µM (active) [middle of 4 runs] | – |
| O=C(Nc1ccccc1)Nc1ccnc(Cl)c1 | – | inactive |
| CC1=C(C(=O)Nc2ccccc2)SCCO1 | – | inactive |
| Oc1ccccc1-c1ccccc1 | – | inactive |
| COP(N)(=O)SC (stereo not given) | – | inactive |
| CCOC(=O)C(Cl)Cc1cc(-n2nc(C)n(C(F)F)c2=O)c(F)cc1Cl (stereo not given) | – | inactive |
| COC(=O)N(OC)c1ccccc1COc1ccn(-c2ccc(Cl)cc2)n1 | 20 µM (active) | – |
| CC(C)(C)c1ccc(CSc2cnn(C(C)(C)C)c(=O)c2Cl)cc1 | 10.9 µM (active) | – |
| COc1nc(NC(C)C)nc(NC(C)C)n1 | – | inactive |
| CCc1nn(C)c(C(=O)NCc2ccc(C(C)(C)C)cc2)c1Cl | 25.3 µM (active) | – |
| CC(Oc1ccc(Cl)cc1Cl)C(=O)O (stereo not given) | – | inactive |
| CCON=C(CC)C1=C(O)CC(c2c(C)cc(C)cc2C)CC1=O (stereo not given) | – | inactive |

| SMILES | AC50 | outcome |
| --- | --- | --- |
| COC(=O)C(C)Oc1ccc(Oc2ccc(Cl)cc2Cl)cc1 (stereo not given) | 14 µM (active) and 20 µM (active) | inactive |
| CN(C)C(=S)SSC(=S)N(C)C | – | inactive |
| CC(C)C1(C)N=C(c2nc3ccccc3cc2C(=O)O)NC1=O (stereo not given) | – | inactive |
| CON(C)C(=O)Nc1ccc(Cl)c(Cl)c1 | – | inactive |
| COC(=O)C=C(C)OP(=O)(OC)OC | – | inactive |
| CO/C=C(/C(=O)OC)c1ccccc1Oc1cc(Oc2ccccc2C#N)ncn1 | 20 µM (active) [middle of 4 runs] | – |
| CCCC1COC(Cn2cncn2)(c2ccc(Cl)cc2Cl)O1 (stereo not given) | – | inactive |
| N#Cc1cc(Br)c(O)c(Br)c1 | 20 µM (active) | – |
| CCCCOC(=O)c1ccccc1C(=O)OCCCC | 15.2 µM (active) | inactive |
| CCNc1nc(Cl)nc(NC(C)C)n1 | – | inactive |
| N#Cc1nn(-c2c(Cl)cc(C(F)(F)F)cc2Cl)c(N)c1S(=O)C(F)(F)F (stereo not given) | 32.8 µM (active) | – |
| Cc1ccc(-c2c(Cl)nc(C#N)n2S(=O)(=O)N(C)C)cc1 | 26.1 µM (active) | – |
| CCCCC(CC)COC(=O)c1ccccc1C(=O)OCC(CC)CCCC (stereo not given) | 10.5 µM (active) | – |
| C=CCC1=C(C)C(OC(=O)C2C(C=C(C)C)C2(C)C)CC1=O (stereo not given) | 32.8 µM (active) [middle of 4 runs] | – |
| OC(c1ccc(Cl)cc1)(c1cncnc1)c1ccccc1Cl (stereo not given) | 26 µM (active) | – |
| C=CCC1=C(C)[C@@H](OC(=O)[C@@H]2[C@@H](C=C(C)C)C2(C)C)CC1=O | 25.8 µM (active) | – |
| COc1nc(C)nc(NC(=O)NS(=O)(=O)c2ccccc2CCC(F)(F)F)n1 | – | inactive |
| C=CC1(C)OC(=O)N(c2cc(Cl)cc(Cl)c2)C1=O (stereo not given) | – | inactive |
| CCCCNC(=O)OCC#CI | 18.9 µM (active) and 21.1 µM (active) | – |
